For test [1], the target named is Rap guanine nucleotide exchange factor 3 (Homo sapiens) (UniProt O95398). The test can be described thus: Confirmatory qHTS for antagonist of cAMP-regulated guanine nucleotide exchange factor 3 (EPAC1) (AID 1645880).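 For activity, negative = inhibition: plate controls were DMSO only for no effect and full effect of the ATA control for full effect.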 Note: nearly all actives have a fitted effect of over 55% in size. Note: potency is the fitted concentration of half-maximal effect. To be noted: EPAC1 Rap1B-BODIPY-GDP exchange, fluorescence; activity, negative = inhibition: at 115 µM (top of the series). The essentials:
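Released BODIPY-GDP fluoresces less than Rap1-bound BODIPY-GDP; the signal is followed at 480/540 nm at 5-min intervals over 30 min, after 5 min at room temperature. Reactions contain 100 nM EPAC1, 250 nM RAP1B-BODIPY-GDP and 50 uM GDP; results are normalized to ATA and DMSO.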

Test [2] has the same target. The test can be described thus: Confirmatory qHTS for agonist of cAMP-regulated guanine nucleotide exchange factor 3 (EPAC1) (AID 1645881).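 For activation: EPAC1 catalysed release of BODIPY-GDP from Rap1B seen as fluorescence loss; 100% = effect of cAMP agonist control.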 Note: nearly all actives have a fitted effect of over 75% in size. Note: potency is the fitted concentration of half-maximal effect.
Test [3] addresses Rap guanine nucleotide exchange factor 4 (Homo sapiens) (UniProt Q8WZA2). The test can be described thus: Confirmatory qHTS for agonist of cAMP-regulated guanine nucleotide exchange factor 4 (EPAC2) (AID 1645884). For activation: % is set by controls: 0 for no effect and ±100 for the full control effect.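 Note: nucleotide exchange releases bodipy-GDP from Rap1 and this lowers its fluorescence; nearly all actives have a fitted effect of over 65% in size.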 Note: potency is the fitted concentration of half-maximal effect.
The target is the same in test [4]. The test can be described thus: Confirmatory qHTS for antagonist of cAMP-regulated guanine nucleotide exchange factor 4 (EPAC2) (AID 1645885). Note: nearly all actives have a fitted effect of over 25% in size. Note: potency is the fitted concentration of half-maximal effect.
Test [5] concerns the target Rap guanine nucleotide exchange factor 3 (Homo sapiens) (UniProt O95398). The test can be described thus: Counterscreen qHTS for antagonist of cAMP-regulated guanine nucleotide exchange factor 3 (EPAC1) (AID 1645888). Note: % of control where 0% means no effect. The essentials: (§1)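 Rap1B-BODIPY-GDP 250 nM + GDP 50 uM; cpds 7-pt, final 9.74 nM–152 uM (activator mode) or from 7.32 nM upwards (inhibitor mode); RT; FI 480/540 nm at 5 and 30 min, then ± cAMP, reread.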

For test [6] the target is unchanged. The test can be described thus: Counterscreen qHTS for agonist of cAMP-regulated guanine nucleotide exchange factor 3 (EPAC1) (AID 1645889). For activation: % of control where 0% means no effect. Note: nearly all actives have a fitted effect of over 40% in size. Note: potency is the fitted concentration of half-maximal effect. The essentials:
as §1

Test [7] in a line: AP1 Signaling Pathway (AID 357; active = well fitted curve in either direction with a large enough effect, not every such curve was filed as active;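 note: ME-180 reporter cells stimulated with EGF at its EC50 level; % is set by controls: 0 for no effect and ±100 for the full control effect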). Particulars: ME-180 (cervical carcinoma) AP-1-bla reporter, EGF-induced, beta-lactamase ratio, 5 h; at 7.69 µM (top of the series) unless noted. The essentials:
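Titration-series screen for positive or negative modulators of EC50 EGF-induced signaling in ME-180 cells carrying an AP-1-driven beta-lactamase reporter. After 5 hours at 37 degrees Celsius, CCF4 460nm/530nm emission ratio gave %Activity; AC50 values derived.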

Test [8] can be described thus: NFAT Signaling Pathway (AID 444; active = well fitted curve in either direction with a large enough effect, not every such curve was filed as active;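 note: carbachol stimulus at about its EC50 of 1 µM final; % is set by controls: 0 for no effect and ±100 for the full control effect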). To be noted: Jurkat NFAT-bla M1, carbachol, beta-lactamase ratio, 5 h; at 7.69 µM (top of the series) unless noted. The essentials:
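Read-out: CCF4 FRET ratio (460 nm/530 nm) after 1 h RT dye loading, used for %activity and AC50 from titration series. Cells: Jurkat NFAT-β-lactamase/M1 line, treated with compound plus 1 uM carbachol for 5 h, 37 °C.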

Test [9] in a line: Stat Signaling Pathway (AID 446; active = well fitted curve in either direction with a large enough effect, not every such curve was filed as active;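 note: ME-180 cervical cancer cells given 40 pM IL-6 alongside compound; SIE-controlled beta-lactamase reporter measured as 460/530 nm FRET emission ratio; % is set by controls: 0 for no effect and ±100 for the full control effect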). The essentials:
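Emission at 460 and 530 nm (excitation 405 nm) reports SIE-controlled beta-lactamase in ME-180 cells. Cells received compound with 40 pM IL-6 for 5 hrs at 37 C; data scaled between 300 pM IL-6 and 125 nM JAK-inhibitor controls.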

The target in test [10] is Glucocorticoid receptor (Homo sapiens) (UniProt P04150). The test can be described thus: GR-GFP Redistribution (AID 450;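 active = compounds whose dose series gives a full or clear partial fitted curve of increased nuclear translocation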; note: potency is the fitted concentration of half-maximal effect). To be noted: U2OS GR-GFP nuclear translocation, laser cytometry, 2 h.
Sequence of Glucocorticoid receptor (Homo sapiens) (P04150 whole entry, looked up): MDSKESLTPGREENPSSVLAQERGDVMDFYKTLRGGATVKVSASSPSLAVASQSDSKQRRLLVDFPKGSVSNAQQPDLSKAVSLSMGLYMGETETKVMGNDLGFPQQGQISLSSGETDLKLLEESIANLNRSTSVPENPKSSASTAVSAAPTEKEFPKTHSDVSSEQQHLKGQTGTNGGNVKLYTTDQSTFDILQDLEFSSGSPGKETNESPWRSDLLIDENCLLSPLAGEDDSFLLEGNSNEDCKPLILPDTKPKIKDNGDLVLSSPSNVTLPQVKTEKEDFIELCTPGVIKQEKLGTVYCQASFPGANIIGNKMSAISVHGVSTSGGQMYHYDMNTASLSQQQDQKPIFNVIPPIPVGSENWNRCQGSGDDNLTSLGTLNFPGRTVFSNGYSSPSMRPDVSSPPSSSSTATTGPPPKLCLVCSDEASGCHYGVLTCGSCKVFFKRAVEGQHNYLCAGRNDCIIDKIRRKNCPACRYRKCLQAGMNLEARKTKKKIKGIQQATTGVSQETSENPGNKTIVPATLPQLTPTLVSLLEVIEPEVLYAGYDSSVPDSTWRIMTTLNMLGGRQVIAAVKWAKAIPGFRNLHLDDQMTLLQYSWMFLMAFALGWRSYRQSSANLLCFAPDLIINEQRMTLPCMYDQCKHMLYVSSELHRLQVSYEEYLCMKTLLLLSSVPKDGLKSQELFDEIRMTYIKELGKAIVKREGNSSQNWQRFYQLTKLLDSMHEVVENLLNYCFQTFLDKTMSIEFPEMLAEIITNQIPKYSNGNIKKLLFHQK

This is an account of results in PubChem BioAssay (NCATS).

Structures are written as SMILES. A number with no mark means an inactive call. Results filed as inconclusive are left out. Activity calls are given as the source filed them. Unless noted, calls come from the whole dose curve; as a rule, active = well fitted curve in the direction sought with a large enough effect; inconclusive = small, poorly fitted or top-dose-only effect, or another doubt; inactive = no such curve, though single readings can be large; an effect the other way counts as inactive or inconclusive.

Sequence of Rap guanine nucleotide exchange factor 3 (Homo sapiens) (O95398 whole entry, looked up): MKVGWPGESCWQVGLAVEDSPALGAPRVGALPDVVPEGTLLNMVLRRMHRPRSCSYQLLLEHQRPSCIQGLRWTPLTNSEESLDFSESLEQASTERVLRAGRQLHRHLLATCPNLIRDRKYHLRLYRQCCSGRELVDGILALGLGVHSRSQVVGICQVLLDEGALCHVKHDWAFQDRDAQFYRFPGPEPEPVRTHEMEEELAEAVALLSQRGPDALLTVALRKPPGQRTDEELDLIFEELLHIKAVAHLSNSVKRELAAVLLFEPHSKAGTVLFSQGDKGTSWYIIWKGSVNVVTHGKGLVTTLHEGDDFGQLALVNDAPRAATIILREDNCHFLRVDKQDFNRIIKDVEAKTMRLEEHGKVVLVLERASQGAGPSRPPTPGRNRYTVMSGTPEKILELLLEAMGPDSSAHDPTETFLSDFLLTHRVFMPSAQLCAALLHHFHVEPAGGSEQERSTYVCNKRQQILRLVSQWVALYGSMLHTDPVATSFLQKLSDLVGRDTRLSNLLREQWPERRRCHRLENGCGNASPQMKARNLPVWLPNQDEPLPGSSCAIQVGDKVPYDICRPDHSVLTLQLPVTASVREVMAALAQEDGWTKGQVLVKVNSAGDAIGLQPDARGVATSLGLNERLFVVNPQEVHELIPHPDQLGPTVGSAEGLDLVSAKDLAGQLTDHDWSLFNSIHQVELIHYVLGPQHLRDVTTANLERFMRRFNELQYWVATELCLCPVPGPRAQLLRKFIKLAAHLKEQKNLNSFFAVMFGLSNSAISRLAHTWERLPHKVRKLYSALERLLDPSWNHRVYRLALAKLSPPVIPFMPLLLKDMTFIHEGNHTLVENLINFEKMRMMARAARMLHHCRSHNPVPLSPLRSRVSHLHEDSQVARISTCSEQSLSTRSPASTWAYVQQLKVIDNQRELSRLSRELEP
Sequence of Rap guanine nucleotide exchange factor 4 (Homo sapiens) (Q8WZA2 whole entry, looked up): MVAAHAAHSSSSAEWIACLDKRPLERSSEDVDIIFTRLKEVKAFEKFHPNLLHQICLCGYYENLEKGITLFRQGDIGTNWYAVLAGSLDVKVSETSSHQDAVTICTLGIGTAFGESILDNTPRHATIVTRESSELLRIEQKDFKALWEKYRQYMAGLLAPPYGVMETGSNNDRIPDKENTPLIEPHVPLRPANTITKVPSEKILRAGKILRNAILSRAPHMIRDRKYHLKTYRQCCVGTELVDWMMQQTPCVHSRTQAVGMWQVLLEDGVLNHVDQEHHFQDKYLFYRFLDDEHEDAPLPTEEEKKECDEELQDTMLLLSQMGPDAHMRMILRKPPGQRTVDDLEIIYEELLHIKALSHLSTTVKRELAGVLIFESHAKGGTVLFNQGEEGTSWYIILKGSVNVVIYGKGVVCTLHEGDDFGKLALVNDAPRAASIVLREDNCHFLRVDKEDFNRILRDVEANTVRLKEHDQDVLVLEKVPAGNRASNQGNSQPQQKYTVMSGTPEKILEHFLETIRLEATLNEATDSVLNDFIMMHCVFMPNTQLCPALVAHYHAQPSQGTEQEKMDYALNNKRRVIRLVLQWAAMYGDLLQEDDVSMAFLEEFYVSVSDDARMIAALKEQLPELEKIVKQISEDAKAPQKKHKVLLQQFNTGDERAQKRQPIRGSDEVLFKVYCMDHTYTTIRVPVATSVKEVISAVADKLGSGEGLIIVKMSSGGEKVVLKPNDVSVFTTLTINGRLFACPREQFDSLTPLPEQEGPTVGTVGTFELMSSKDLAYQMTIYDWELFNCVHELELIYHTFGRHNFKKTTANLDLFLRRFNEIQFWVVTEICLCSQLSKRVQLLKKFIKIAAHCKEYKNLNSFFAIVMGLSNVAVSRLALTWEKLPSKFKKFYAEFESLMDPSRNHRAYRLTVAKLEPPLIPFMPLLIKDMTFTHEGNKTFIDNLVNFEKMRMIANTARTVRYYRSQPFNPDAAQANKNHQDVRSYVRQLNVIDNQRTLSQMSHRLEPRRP

For the compound `CCOc1ccc(/C=C2\SC(=S)NC2=O)cc1OC`, the Potency in test [1] is 15.1 µM (active). Also, the Potency entry in [2], in test [3], in test [4], in test [5] and in test [6] was “inactive” in each case.

`COc1cccc(C(=O)NC(=S)N2c3ccccc3CC2C)c1OC` (centres undefined): the Potency result in [1], in [2] and in [4] was “inactive” throughout. For the same compound, the activation in test [3] was 5.75% [at 17.1 µM, percent relative to cAMP agonist control]; in [6], 14.2% [at 30.8 µM]. The activity change, negative = inhibition in [5] was -1.25% [at 30.8 µM].

As to `Cc1cccc(S(=O)(=O)NC(=O)C2(C)CCN2C(=O)Cc2cc(F)ccc2F)c1` (centres undefined), the Potency entry in test [1], in [2] and in [4] was “inactive” in each case. Further, the activation is 11.8% [at 17.1 µM, percent relative to cAMP agonist control] in [3] and -2.2% [at 30.8 µM] in [6]. Further, in test [5], the activity change, negative = inhibition is 9.86% [at 30.8 µM].

As to `Cc1cc(-c2nn(-c3ccccc3F)cc2CN2CCCC(O)C2)c(C)s1` (centres undefined), the Potency entry in test [1], in [2] and in [4] was “inactive” in each case. The activation in test [3] was 2.57% [at 17.1 µM, percent relative to cAMP agonist control]; in [6], 23.9% [at 30.8 µM]. Moreover, in test [5], the activity change, negative = inhibition was -17.9% [at 30.8 µM].

`Cn1cc(C(=O)C(=O)N2CCCCC2)c2ccccc21`: the Potency entry in [1], in test [2], in [3], in test [4], in [5] and in [6] was “inactive” in each case.

Consider `O=C(CSc1nccn1C1CCCC1)Nc1cc(C(F)(F)F)ccc1Cl`, for which the Potency entry in test [1], in [2], in test [3], in test [4], in [5] and in test [6] was “inactive” in each case.

For `COc1ccc([C@@H]2[C@@H]3C(=O)N(C(C)(C)C)C(=O)[C@@H]3[C@]3(Cc4ccccc4)C(=O)N(c4cccc(Br)c4)C(=O)N23)cc1`, the Potency result in [1], in [2] and in [4] was “inactive” in each case. Also, the activation in test [3] was 2.72% [at 17.1 µM, percent relative to cAMP agonist control]; in test [6], 10.3% [at 30.8 µM]. Further, the activity change, negative = inhibition in [5] is -15.9% [at 30.8 µM].

As to `COc1ccc(C2c3ccsc3CCN2C(C)=O)cc1` (centres undefined), the Potency entry in [1], in test [2], in test [3], in test [4], in [5] and in test [6] was “inactive” in each case.

For `C/C(CC(=O)Nc1ccc2ccccc2c1)=N\NC(=O)c1ccc(O)c(O)c1`, in test [1], the Potency was 53.6 µM (active). The Potency entry in [2], in test [3], in test [4], in test [5] and in test [6] was “inactive” in each case.

`Cn1cc([C@]2(O)C(=O)Nc3c(F)cccc32)c2ccccc21`: the Potency entry in test [1], in test [2], in test [3], in [4], in test [5] and in test [6] was “inactive” each time.

For the compound `O=C(O)c1ccc(N/N=C/c2cccc(C(F)(F)F)c2)cc1`, the Potency result in [1], in test [2], in test [3], in test [4], in [5] and in test [6] was “inactive” each time.

As for `COC(=O)CN1C(=S)N(c2ccc(OC)cc2)C(=O)/C1=C/c1ccc(N2CCOCC2)cc1`, the Potency result in test [1] and in [5] was “inactive” throughout. In addition, the Potency in test [2] is 100 µM (active); in test [3], 100 µM (active); in test [4], 75.7 µM (active); in [6] it was 28.2 µM (active).

For the compound `CSc1ccc(CC2C(=O)Nc3ccccc32)cc1` (centres undefined), the Potency entry in test [1], in test [2], in test [3], in [4], in test [5] and in test [6] was “inactive” throughout.

Regarding `Cc1ccc(C)c(CSc2nnc(C)n3c2cc2sccc23)c1`, the Potency entry in test [1], in test [2], in test [3], in test [4], in test [5] and in test [6] was “inactive” throughout.

With `Fc1ccc(-c2ccc3nccn3c2)cc1Cl`, the Potency result in test [1], in test [2] and in test [4] was “inactive” each time. Moreover, the activation is 2.32% [at 17.1 µM, percent relative to cAMP agonist control] in [3] and 10.1% [at 30.8 µM] in test [6]. Besides, the activity change, negative = inhibition in [5] is -1.11% [at 30.8 µM].

On to `CCc1nc2c(OCc3ccc(C(=O)N(C)C)cc3)cccn2c1N(C)C(=O)c1ccc(C)cc1`, for which the Potency result in test [1], in test [2] and in test [4] was “inactive” each time. Also, the activation in test [3] was 2.55% [at 17.1 µM, percent relative to cAMP agonist control]; in test [6] it was 21.1% [at 30.8 µM]. The activity change, negative = inhibition in test [5] was -28.5% [at 30.8 µM].

`CCc1nnc(NC(=O)c2ccc(-c3cccc(C(F)(F)F)c3)o2)s1`: the Potency entry in test [1], in test [2] and in test [4] was “inactive” throughout. In addition, the activation in test [3] was 4.04% [at 17.1 µM, percent relative to cAMP agonist control]; in [6], 26.6% [at 30.8 µM]. For the same compound, in test [5], the activity change, negative = inhibition is 7.54% [at 30.8 µM].

In the case of `O=C1CCC/C(=N/NC(=O)c2sc3ccccc3c2Cl)C1`, the Potency entry in test [1], in test [2], in test [3] and in test [5] was “inactive” throughout. The Potency in test [4] is 16.9 µM (active); in test [6], 22.4 µM (active).

For `O=C1CCC([N+](=O)[O-])C(c2cccc3ccccc23)N1` (centres undefined), the Potency entry in test [1], in test [2] and in test [4] was “inactive” each time. Moreover, the activation was 0% [at 17.1 µM, percent relative to cAMP agonist control] in [3] and 45.7% [at 30.8 µM] in test [6]. Further, in test [5], the activity change, negative = inhibition is -21.9% [at 30.8 µM].

With `O=C(O)CC1Sc2nc3ccccc3n2C1=O` (centres undefined), the activity change, negative = inhibition in [7] is 12.1% [at 17.2 µM]; in [8] it was 6.71% [at 17.2 µM]; in [5], -7.87% [at 30.8 µM]. Besides, the compound was classed as inactive in [9]. Moreover, in [10], the Potency is more than 20.6 µM. The Potency result in test [1], in test [2] and in [4] was “inactive” in each case. The activation in [3] was 10.5% [at 17.1 µM, percent relative to cAMP agonist control]; in test [6], 12.5% [at 30.8 µM].
